{
  "source": "PubChem BioAssay (EPA / NIEHS)",
  "note": "The source made the active and inactive calls. Rule for the calls: active = hit-call score of the fitted dose curve at least 0.9, where 1 is the maximum; inactive = score below 0.9.",
  "data": [
    {"assay": "BSK_hDFCGF_Proliferation: Cell Proliferation Assessment in the BioMAP Diversity Plus: hDFCGF Assay (AID 2283059);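 note: curves fitted for both rise and fall of signal versus DMSO baseline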", "conditions": "primary human foreskin fibroblasts", "protocol": "BSK_hDFCGF is a cell-based, multiplexed-readout assay that uses foreskin fibroblast, a human skin primary cell, with measurements taken at 24 hours after chemical dosing in a 96-well plate.BSK_hDFCGF_Proliferation is an assay component measured in the BSK_hDFCGF assay. It measures […] related to cell proliferation using Sulforhodamine staining technology.Data from the assay component BSK_hDFCGF_Proliferation was analyzed into 1 assay endpoint. This assay endpoint, BSK_hDFCGF_Proliferation, was analyzed with bidirectional fitting relative to DMSO as the negative control and baseline of activity. Using a type of viability reporter, measures of total protein for gain or loss-of-signal activity can be used to understand the viability at the cellular-level. Furthermore, this assay endpoint can be referred to as a secondary readout, because this assay has produced multiple assay endpoints where this one serves a viability function. To generalize the intended target to other relatable targets, this assay endpoint is annotated to the cell cycle intended target family, where the subfamily is proliferation.\nThe levels of cell surface (or secreted, indicated by the prefix \"s\") biomarker endpoints were measured by ELISA. Overt cytotoxicity to cells in confluent adherent cultures (all systems other than the BT system) was assessed by measuring total protein levels using sulforhodamine B (SRB) staining in parallel cultures at the time of biomarker measurements, indicated as SRB endpoints. For proliferation assays for adherent cell types, individual cell types are cultured at sub-confluence and relative cell numbers quantified by SRB staining at time points optimized for each system (48 h: 3C and CASM3C systems; 72 h: BT and HDF3CGF systems; 96 h: SAg system). SRB was performed by staining cells with 0.1% SRB after fixation with 10% TCA and reading wells at 560 nm.Viability and proliferation of PBMC (T cells) was quantified by Alamar Blue reduction for the SAg and BT systems. For PBMC viability (referred to as PBMC Cytotoxicity within the assay endpoint names), cells were plated (75,000/well in a 96-well plate) and then chemical samples added for 1 h before addition of activators, SEB and TSST-1 (20 ng/mL final concentration each). Cells were incubated for 90 h. Then, Alamar Blue (20 uL/well) (Invitrogen, Cat DAL1100) was added for 6 h, and the plates were read with a fluorescence microplate reader at 546/580 nm (excitation/emission). For PBMC proliferation, cells were plated and activated as above but incubated for only 16 h prior to addition of Alamar Blue. Plates were read after 6 h.", "values": [
      {"molecule": "CCOC(=O)c1ccc(C2CCC(NC[C@H](O)COc3ccc(O)c(NS(C)(=O)=O)c3)CC2)cc1", "note": "(stereo not given in full)", "AC50": "1.75 µM (active)"},
      {"molecule": "COC(=O)CC(=O)OC", "outcome": "inactive"},
      {"molecule": "COCCOc1cc2cc(C(=O)NC3CCN(C(C)C)CC3)n(CC(=O)Nc3ccc(Cl)cn3)c2cn1", "outcome": "inactive"},
      {"molecule": "CC(C)=CCCC(C)=CC=O", "AC50": "28.1 µM (active)"},
      {"molecule": "O=C(O)c1cccc(N(Cc2cccnc2)c2ccc(OC(F)F)c(OC(F)F)c2)c1", "outcome": "inactive"},
      {"molecule": "CCNc1ccccc1", "outcome": "inactive"},
      {"molecule": "O=c1n(CC2CO2)c(=O)n(CC2CO2)c(=O)n1CC1CO1", "note": "(stereo not given)", "AC50": "4.36 µM (active)"},
      {"molecule": "COCCOCCOCCOC", "outcome": "inactive"},
      {"molecule": "CC1=CC(=O)CC(C)(C)C1", "outcome": "inactive"},
      {"molecule": "CC/C(=C\\C(=N/O)C(N)=O)C(C)[N+](=O)[O-]", "note": "(stereo not given)", "outcome": "inactive"},
      {"molecule": "C1N2CN3CN1CN(C2)C3", "outcome": "inactive"},
      {"molecule": "Cn1c(=O)c2c(ncn2C)n(C)c1=O", "outcome": "inactive"},
      {"molecule": "CCCCC(CC)COC(=O)c1ccc(C(=O)OCC(CC)CCCC)cc1", "note": "(stereo not given)", "outcome": "inactive"},
      {"molecule": "CCOCCOCCOCCO", "outcome": "inactive"},
      {"molecule": "CC1(C)C(=O)N(Br)C(=O)N1Br", "outcome": "inactive"},
      {"molecule": "CCCCCCc1ccc(O)cc1O", "AC50": "19 µM (active)"},
      {"molecule": "O=C(NS(=O)(=O)/C=C/c1ccccc1)c1ccc(F)cc1Cl", "AC50": "12.9 µM (active)"},
      {"molecule": "O=C1CCCCCN1", "outcome": "inactive"},
      {"molecule": "CCOCCO", "outcome": "inactive"},
      {"molecule": "O=C(O)c1cc(N=Nc2ccc(S(=O)(=O)Nc3ccccn3)cc2)ccc1O", "outcome": "inactive"},
      {"molecule": "Clc1nc(Cl)c(Cl)c(Cl)c1Cl", "outcome": "inactive"},
      {"molecule": "CCc1cc(SCc2sc(-c3ccc(C(F)(F)F)cc3)nc2CN2CCN(c3ccc(OC)cc3)CC2)ccc1OCC(=O)O", "AC50": "1.68 µM (active)"},
      {"molecule": "CC(C)CC(C)(O)C#CC(C)(O)CC(C)C", "note": "(stereo not given)", "outcome": "inactive"},
      {"molecule": "Nc1ccc(Nc2ccccc2)cc1", "AC50": "7.37 µM (active)"},
      {"molecule": "CC(=O)OCCC(C)C", "outcome": "inactive"},
      {"molecule": "O=C(O)c1cccc(Oc2ccccc2)c1", "outcome": "inactive"},
      {"molecule": "CCOc1cccc(-n2cc(C(=O)N3CCN(c4cc(C(=O)O)c5ccccc5c4)CC3)nc2-c2ccc(C)cc2)c1", "AC50": "10.2 µM (active)"},
      {"molecule": "CC(C)=CCC/C(C)=C\\CO", "AC50": "0.171 µM (active)"},
      {"molecule": "Cc1c(-c2cccnc2)c2ccccc2n1CCCCC(=O)O", "outcome": "inactive"},
      {"molecule": "CN(C)c1ccc(Cc2ccc(N(C)C)cc2)cc1", "AC50": "3 µM (active)"},
      {"molecule": "CC(O)CN(CCN(CC(C)O)CC(C)O)CC(C)O", "note": "(stereo not given)", "outcome": "inactive"},
      {"molecule": "CN(C)c1ccc(N=NS(=O)(=O)O)cc1", "AC50": "12.8 µM (active)"},
      {"molecule": "CCCN(C1CCN(C(=O)C2CCNCC2)CC1)[C@@H]1CCc2ccc(OC)cc2C1", "outcome": "inactive"},
      {"molecule": "CCCCCCCCCCCCCCCO", "AC50": "20 µM (active)"},
      {"molecule": "O=C1OC(=O)C2C3C=CC(C3)C12", "note": "(stereo not given)", "outcome": "inactive"},
      {"molecule": "CC(=O)OC[C@H]1O[C@@](COC(C)=O)(O[C@H]2O[C@H](COC(C)=O)[C@@H](OC(C)=O)[C@H](OC(C)=O)[C@H]2OC(C)=O)[C@@H](OC(C)=O)[C@@H]1OC(C)=O", "outcome": "inactive"},
      {"molecule": "O=P(OC(CCl)CCl)(OC(CCl)CCl)OC(CCl)CCl", "AC50": "16.2 µM (active)"},
      {"molecule": "O=c1[nH]c2ccc(S(=O)CCN3CCC(Cc4ccc(F)cc4)CC3)cc2o1", "note": "(stereo not given)", "AC50": "4.49 µM (active)"},
      {"molecule": "CC(=O)c1ccc2c(c1)[C@H](NC(=O)c1ccc(F)cc1)[C@@H](O)C(C)(C)O2", "outcome": "inactive"},
      {"molecule": "On1ccccc1=S", "AC50": "0.148 µM (active)"}
    ]}
  ]
}
